Laboratory results published in PubChem BioAssay (Tox21).
Where “and” joins values, the source holds several entries; their conditions need not be identical. Identical values can stand only once. Inconclusive results are not listed. Some compounds were tested as several samples or in several runs, with calls that do not always agree. Calls of active or inactive are those of the source. Unless noted, calls follow the shape of the dose curve; as a rule, active = well fitted curve in the direction sought with a large enough effect in the repeat runs; inconclusive = weak or mixed curves; inactive = no such curve, though single readings can be large; an effect the other way counts as inactive or inconclusive.

What was measured:
[1] = qHTS assay to identify small molecule agonists of the RXR signaling pathway - cell viability counter screen (AID 1159529); also: nearly all actives have a fitted effect of over 50% in size; also: potency is read from the fitted curve at half-maximal effect
Method in brief: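 Viability read-out for the RXR-alpha agonist qHTS: luminescent CellTiter-Glo signal after 30 min at RT. HEK 293T bla reporter cells, 2% charcoal-stripped FBS, 16 hr compound incubation; tetraoctyl ammonium bromide as cytotoxic control.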

[2] = qHTS assay to identify small molecule antagonists of the retinoid acid receptor (RAR) signaling pathway - cell viability counter screen (AID 1159551); also: nearly all actives have a fitted effect of over 35% in size
Method in brief: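 Viability of C3RL4 cells is quantified from ATP by luminescence after 6 h treatment at 37 C with compounds and 1 uM retinol.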

[3] = qHTS assay to identify small molecule antagonists of the retinoic acid receptor (RAR) signaling pathway (AID 1159552; also: nearly all actives have a fitted effect of over 50% in size; also: potency is read from the fitted curve at half-maximal effect)
Method in brief: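 Using a RARE-driven luciferase construct in C3RL4 cells, retinol at 1 uM final provided the agonist stimulus while compounds were co-applied. After 6 hours at 37 C, luminescence was recorded to flag inhibitors of retinol signaling.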

[4] = qHTS assay to identify small molecule agonists of the retinoic acid receptor (RAR) signaling pathway (AID 1159553); conditions: C3RL4 RARE luciferase reporter, agonist, 6 h; also: potency is read from the fitted curve at half-maximal effect
Method in brief: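 Compounds dissolved in DMSO were pinned onto C3RL4 cells seeded the previous day, and plates were held 6 hr at 37 C. RARE-driven luciferase output was then read by luminescence.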

[5] = qHTS assay to identify small molecule antagonists of the estrogen related receptor (ERR) signaling pathway from Tox21 library - cell viability counter screen (AID 1224834); also: nearly all actives have a fitted effect of over 30% in size; also: potency is read from the fitted curve at half-maximal effect
Method in brief: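 In this quantitative HTS format, ERR cells receive compounds in DMSO and are incubated for 17.5 h at 37 C. Live-cell protease activity is then detected with CellTiter-Fluor.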

[6] = qHTS assay to identify small molecule antagonists of the estrogen related receptor signaling pathway with the pleiotropic PPARgamma coactivator (PGC) cell viability counter screen (AID 1224822;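 also: viability read after 17.5 h compound exposure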)
Method in brief: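 Viable cell signal (CellTiter-Fluor, 30 min, 37 C/5% CO2) was measured in PGC/ERR cells after a 17.5 h compound incubation.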

[7] = qHTS assay to identify small molecule agonists of the estrogen related receptor (ERR) signaling pathway (AID 1224820)
Method in brief: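 After 6 h plating (2,000 cells/well) and 18 h compound treatment at 37 C, ERR cells were lysed with One-Glo and luminescence read after 30 min at room temperature.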

[8] = tested on: estrogen-related receptor alpha (ERRalpha) with PGC-1alpha coactivator, human; assay: qHTS assay to identify small molecule antagonists of the estrogen related receptor signaling pathway with the pleiotropic PPARgamma coactivator (PGC) (AID 1224821; calls by dose curve;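 also: lower luminescence signal means antagonism of PGC/ERR signalling; nearly all actives have a fitted effect of over 50% in size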)
Source text: National Center for Advancing Translational Sciences [NCATS]
NIH Chemical Genomics Center [NCGC]
U.S. Environmental Protection Agency [EPA]
National Institutes of Environmental Health Sciences [NIEHS]
National Toxicology Program [NTP]
U.S. Food and Drug Administration [FDA]
Estrogen related receptors (ERRs), the first orphan nuclear receptors discovered, play an important role in the control of cellular energy metabolism. ERRs are required for high-energy production in response to the environmental challenges. The pleiotropic PPARgamma coactivator (PGC) is a major partner of ERR and a key regulator in energy homeostasis. Together they have been implicated in the etiology of metabolic disorders such as Type 2 diabetes and metabolic syndrome. ERR-alpha was also identified as an adverse marker for breast cancer progression; ERR-alpha-positive tumors have a poor prognosis. To screen and to identify environmental compounds that perturb the ERR and PGC/ERR signaling pathways could provide valuable information for potential therapeutic or preventive measures in the treatment of metabolic disease. For identifying PGC/ERR antagonists, PGC/ERR cell line (provided by NTP) has been used to screen LOPAC library.
Tox21 Assay Protocol Summary:
The PGC/ERR cells were dispensed at 2,000 cells/5 ul/well in 1536-well white plates using a Multidrop dispenser. After the assay plates were incubated at a 37 C/5% CO2 incubator for 6 hours, 23 nL of compounds dissolved in DMSO, positive and negative controls or DMSO only was transferred to the assay plate by a pin tool. The plates were incubated at 37 C for 18 hours. 4 ul/well of One-Glo reagent was added into the assay plates using a Flying Reagent Dispenser. After 30 min incubation at room temperature, the luminescence intensity in the plates was measured using a ViewLux plate reader.

[9] = qHTS assay to identify small molecule agonists of the estrogen related receptor signaling pathway with the pleiotropic PPARgamma coactivator (PGC) (AID 1224823)
Method in brief: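 Luminescence from One-Glo reagent (30 min, room temperature) was read after 18 h compound treatment at 37 C of PGC/ERR cells plated 6 h beforehand; compounds delivered in DMSO by pin tool.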

[10] = activation: at 73.3 µM (top of the series) unless noted
% is scaled to controls: 0 for no effect and ±100 for the full control effect.

CCCCCCCCCCCCO
inactive: Potency [1] | Potency [2] | Potency [3] | Potency [4, 10] | Potency [5]

c1ccc2c(c1)ccc1cc3c(ccc4ccccc43)cc12
inactive: Potency [1] | Potency [2] | Potency [3] | Potency [5]
active: Potency [4, 10] 152 nM and 215 nM

IC(I)I
inactive: Potency [1] | Potency [2] | Potency [3] | Potency [4, 10] | Potency [5]

Cc1ccc(C(C)(C)C)cc1
active: activation [4, 10] 0.0823% [at 94.8 µM]
inactive: Potency [1] | Potency [2] | activation ([4]; at 73.3 µM (top of the series)) -0.68% | Potency [5]

Nc1ccc2c(c1)C(=O)c1ccccc1C2=O
active: Potency [4, 10] 338 nM and 273 nM
inactive: Potency [1] | Potency [2]

CCCCCCCC/C=C\CCCCCCCC(=O)O
inactive: Potency [1] | Potency [2] | Potency [4, 10] | Potency [5]

c1ccc2c(c1)[nH]c1ccccc12
inactive: Potency [1] | Potency [2] | Potency [4, 10] | Potency [5]

C1COCCN1
inactive: Potency [1] | Potency [2] | Potency [3] | Potency [4, 10] | Potency [5]

C=CCOC(=O)C(=C)C
inactive: Potency [1] | Potency [2] | Potency [4, 10] | Potency [5]

Oc1ccc(C(c2ccc(O)cc2)C(Cl)(Cl)Cl)cc1
inactive: Potency [1] | Potency [2]

O=C(O)c1cc(=O)[nH]c(=O)[nH]1
inactive: Potency [1] | Potency [2] | Potency [4, 10] | Potency [5]

ClC/C=C/CCl
inactive: Potency [1] | Potency [2] | Potency [3] | Potency [4, 10] | Potency [5]

NCCS(=O)(=O)O
28.4 µM (active) and inactive: Potency [4, 10]
inactive: Potency [1] | Potency [2] | outcome [6] | Potency [5]

Cc1ccc(S(=O)(=O)O)cc1C
inactive: Potency [1] | Potency [2] | Potency [4, 10] | Potency [5]

CCCOCCO
inactive: Potency [1] | Potency [2] | Potency [3] | Potency [4, 10] | Potency [5]

CCOC(=O)C(C)Oc1ccc(Oc2cnc3cc(Cl)ccc3n2)cc1 (stereo not drawn)
inactive: Potency [1] | Potency [2] | Potency [3] | Potency [4, 10] | Potency [5]

Cc1cccc(Nc2ccccc2C(=O)O)c1C
inactive: Potency [1] | Potency [2] | Potency [3] | Potency [4, 10] | Potency [5]

CCC(Cc1c(I)cc(I)c(N)c1I)C(=O)O (stereo not drawn)
inactive: Potency [1] | Potency [2] | Potency [3] | Potency [4, 10] | Potency [5]

Cc1ccc(C)c(O)c1
inactive: Potency [1] | Potency [2] | Potency [4, 10] | Potency [5]

[O-]/[N+](=N\O)c1ccccc1
inactive: Potency [1] | Potency [2] | Potency [5]
active: Potency [4, 10] 48.6 µM

Clc1ccc(Sc2cc(Cl)c(Cl)cc2Cl)cc1
inactive: Potency [1] | Potency [2] | Potency [3] | Potency [4, 10] | Potency [5]

O=C(O)CCCC(=O)O
inactive: Potency [1] | Potency [2] | Potency [3] | Potency [4, 10] | Potency [5]

C1CN(SSN2CCOCC2)CCO1
active: Potency [1] 54.4 µM | Potency [3] 53.9 µM
inactive: Potency [2] | Potency [4, 10]

Brc1nc2ccccc2s1
inactive: Potency [1] | Potency [2] | Potency [3] | Potency [4, 10] | Potency [5]

Nc1ccc(N)c(Cl)c1
active: Potency [1] 24.5 µM and 49 µM | Potency [5] 61 µM and 54.5 µM
inactive: Potency [2] | Potency [3] | Potency [4, 10]

C=CCNCC=C
inactive: Potency [1] | Potency [2] | Potency [3] | Potency [4, 10] | Potency [5]

Cc1ccc2c(c1)C(=O)OC2=O
inactive: Potency [1] | Potency [2] | Potency [3] | Potency [4, 10] | Potency [5]

Cc1ccc(N)c([N+](=O)[O-])c1
inactive: Potency [1] | Potency [2] | Potency [3] | Potency [4, 10] | Potency [5]

COc1ccc2nc(N)sc2c1
active: Potency [4, 10] 19.3 µM
inactive: Potency [1] | Potency [2] | Potency [5]

C=C1C[C@H]2[C@@H]3C=C(C)C4=CC(=O)CC[C@]4(C)[C@H]3CC[C@]2(C)[C@@]1(OC(C)=O)C(C)=O
inactive: Potency [1] | Potency [2] | Potency [3] | Potency [4, 10]

CN(C)/N=N/c1nc[nH]c1C(N)=O
inactive: Potency [1] | Potency [2] | Potency [3] | Potency [4, 10] | Potency [5]

C/C=C/C(=O)N(CC)c1ccccc1C
inactive: Potency [1] | Potency [2] | Potency [4, 10] | Potency [5]

FC(F)(F)C(Cl)Br (stereo not drawn)
inactive: Potency [1] | Potency [2] | Potency [3] | Potency [4, 10] | Potency [5]

CN1CCOCC1
inactive: Potency [1] | Potency [2] | Potency [4, 10] | Potency [5]

COc1ccc(C(=O)c2ccccc2O)c(O)c1
inactive: Potency [1] | Potency [2] | Potency [4, 10] | Potency [5]

C[C@]12CC[C@@H]3c4ccc(O)cc4CC[C@H]3[C@@H]1CC[C@@H]2O
active: Potency [5] 30.6 µM and 43.3 µM
inactive: Potency [1] | Potency [2] | Potency [4, 10] | outcome [7] | outcome [8] | outcome [6] | outcome [9]

CC1=CC(C)(C)Nc2ccccc21
inactive: Potency [1] | Potency [2] | Potency [4, 10] | Potency [5]

OC[C@H]1O[C@@H]2O[C@H]3[C@H](O)[C@@H](O)[C@@H](O[C@H]4[C@H](O)[C@@H](O)[C@@H](O[C@H]5[C@H](O)[C@@H](O)[C@@H](O[C@H]6[C@H](O)[C@@H](O)[C@@H](O[C@H]7[C@H](O)[C@@H](O)[C@@H](O[C@H]1[C@H](O)[C@H]2O)O[C@@H]7CO)O[C@@H]6CO)O[C@@H]5CO)O[C@@H]4CO)O[C@@H]3CO
inactive: Potency [1] | Potency [2] | Potency [3] | Potency [5]
